Experimental data taken from PubChem BioAssay (NCI).
This is part of a sample that, as a whole, favours compounds with a hit. Of some 79,000 tested, about 15% had one in any assay. Rule as the data show it: active = growth inhibition above about 70%; inactive = the rest.

Legend:
[1] = NCI Yeast Anticancer Drug Screen. Data for the rad50 strain (AID 155);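 also: 0% = growth of vehicle-only cultures of the same strain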; conditions: S. cerevisiae rad50 strain growth inhibition; at 50.0 µM; stronger effect = higher value
In short: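 Yeast carrying a defined DNA repair defect were exposed to test compounds, and growth was compared with vehicle-treated controls to give percent inhibition.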

[2] = NCI Yeast Anticancer Drug Screen. Data for the mec2-1 strain (AID 157); conditions: S. cerevisiae mec2-1 strain, at 50.0 µM, stronger effect = higher value
In short: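 Each compound was tested on mec2-1 yeast, a strain altered in DNA damage repair or cell cycle control. Growth inhibition is reported relative to vehicle.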

[3] = NCI Yeast Anticancer Drug Screen. Data for the sgs1 mgt1 strain (AID 161);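 also: 0% = growth of cultures given vehicle only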; conditions: S. cerevisiae sgs1 mgt1 strain, at 50.0 µM, stronger effect = higher value
In short: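 Read-out: growth inhibition vs vehicle controls. Cells: mutant yeast strain deficient in DNA damage repair.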

[4] = NCI Yeast Anticancer Drug Screen. Data for the cln2 rad14 strain (AID 165);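 also: 0% = growth equal to vehicle treated cultures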; conditions: S. cerevisiae cln2 rad14 strain, at 50.0 µM, stronger effect = higher value
In short: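 Test compounds were added to cln2 rad14 yeast cultures; inhibition of growth was then determined by comparison with vehicle treatment.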

[5] = NCI Yeast Anticancer Drug Screen. Data for the bub3 strain (AID 167); conditions: S. cerevisiae bub3 mutant strain, at 50.0 µM, stronger effect = higher value
In short: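 Compounds were applied to a genetically altered yeast strain carrying a cell-cycle control defect. Growth inhibition was scored against vehicle-treated controls.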

[6] = NCI Yeast Anticancer Drug Screen. Data for the mlh1 rad18 strain (AID 175); conditions: S. cerevisiae mlh1 rad18 strain growth inhibition; at 50.0 µM; stronger effect = higher value
In short: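 Inhibition values reflect reduced growth of mutant yeast versus vehicle-treated controls following compound exposure; the mutations affect DNA damage repair.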

Measured: growth inhibition

O=C1C2CCSCN2C(=O)N1c1ccccc1 (stereo unspecified)
inactive: [1] -41.9% | [2] -14.9% | [3] -7.75% | [4] -15.9% | [5] -1.15% | [6] -19%

NC(=O)C(Cc1ccc(O)cc1)NC(=O)c1ccccc1 (stereo unspecified)
inactive: [1] -8.8% | [2] -16.6% | [3] -0.1% | [4] 1.85% | [5] 22.1% | [6] -14.2%

CC(CC(C(=O)N(C)C)(c1ccccc1)c1ccccc1)[N+](C)(C)[O-] (stereo unspecified)
inactive: [1] 5.5% | [2] 17.4% | [3] 0.1% | [4] 11.9% | [5] 13.3% | [6] 3.8%

O=[N+]([O-])c1cccc(C(O)(C(F)(F)F)C(F)(F)F)c1
inactive: [1] -19.1% | [2] 6.2% | [3] 1.7% | [4] 24.1% | [5] 42.7% | [6] 14%

CCOc1ccc2nc(C)ccc2c1
inactive: [1] 3.25% | [2] -14.7% | [3] 21.9% | [4] 9.85% | [5] 4.95% | [6] 17.7%

COc1ccc2c(C)cc(N/N=C(\C)c3cn(C)n(-c4ccccc4)c3=O)nc2c1
inactive: [1] -2.25% | [2] -7.1% | [3] -5.95% | [4] 13.2% | [5] -1.8% | [6] 1.65%

CN(/N=C/c1ccccn1)C1=NCCCN1
inactive: [1] -20.2% | [2] -22% | [3] -23% | [4] 5.35% | [5] -5.4% | [6] -27%

CCOC(=O)/C=C(\C)NC
inactive: [1] -27.5% | [2] -46.9% | [3] -30.9% | [4] -2.75% | [5] -47% | [6] 5.95%

CN(C)CC1C2CCC(C2)C1O (stereo unspecified)
inactive: [1] 2.2% | [2] -20.6% | [3] -7.7% | [4] 8% | [5] -11.7% | [6] 4.4%

CCOC(=O)/C=C/SCC(N)C(=O)OCC (stereo unspecified)
inactive: [1] -14.4% | [2] -1.45% | [3] -12.9% | [4] 19.6% | [5] -5.55% | [6] -4.55%

CCOC(C)OCCCI (stereo unspecified)
inactive: [1] -25.8% | [2] -21.3% | [3] 3.5% | [4] -9.7% | [5] -13.3% | [6] 13.2%

CN(/N=C\c1ccc2ccccc2c1)C1=NCCCCN1
inactive: [1] -2.05% | [2] -5.45% | [3] -27.6% | [4] -37% | [5] -0.1% | [6] 1.6%

Cc1ccc(N=NN(C)C)cc1
inactive: [1] 2.55% | [2] 3.65% | [3] -9.55% | [4] -2.6% | [5] 1.55% | [6] 33%

Clc1ccc(OCCSCCOc2ccc(Cl)cc2)cc1
inactive: [1] 8.85% | [2] -17.8% | [3] 12.5% | [4] -22.1% | [5] 0.9% | [6] 2.35%

CCCCOC(=O)C1=NNC(=O)C1
inactive: [1] -17.6% | [2] -17.9% | [3] -11.9% | [4] -10.1% | [5] -12.3% | [6] -11.9%

CCOC(=O)C(=O)Nc1ccc2cc(OC)ccc2c1C#N
inactive: [1] 13.8% | [2] 14.2% | [3] 14.8% | [4] 35.2% | [5] 19.4% | [6] -17.8%

C/C=C/C=N/SC(c1ccccc1)(c1ccccc1)c1ccccc1
inactive: [1] 9.35% | [2] -7% | [3] -5.05% | [4] 4.45% | [5] -26.1% | [6] 13.6%

O=C(O)c1c(I)cc(I)c(O)c1I
inactive: [1] -1% | [2] -13.5% | [3] 1.75% | [4] 7.65% | [5] 10.9% | [6] -6.9%

COC(=O)CC1C=CC(OC)[C@@]2(C)C(=O)C(OC)=CC(=O)[C@@H]12 (stereo partly specified)
inactive: [1] 8.7% | [2] -15.1% | [3] -11.4% | [4] 19.6% | [5] 2.4% | [6] -3.45%

COc1cc(NC(=O)CC(C)=O)cc(OC)c1
inactive: [1] -4% | [2] -5% | [3] -10% | [4] 3.2% | [5] -18.4% | [6] -2.5%

O=c1[nH]c(Nc2nc3ccccc3[nH]2)nc(O)c1-c1ccccc1
inactive: [1] -2.85% | [2] -14% | [3] -23.2% | [4] -6.7% | [5] -6.05% | [6] -28.6%

CCOC(=O)C1=NNCC1c1cccc(Cl)c1 (stereo unspecified)
inactive: [1] 12.5% | [2] -7.5% | [3] -3.7% | [4] -37.9% | [5] -13.2% | [6] -6.5%

CCCOc1ccc(/C=C\c2cc(OC)c(OC)c(OC)c2)cc1
inactive: [1] 0.85% | [2] 3.9% | [3] -2.05% | [4] 3.4% | [5] 10.1% | [6] 43.5%

O=C(N/N=C/c1cccnc1)C(O)C(O)C(O)C(O)CO (stereo unspecified)
inactive: [1] -4.15% | [2] 8.9% | [3] 6.75% | [4] 7.6% | [5] -12.6% | [6] 11.9%

O=[N+]([O-])c1ccc(Cc2ncnc3c2ncn3C2OC(CO)C(O)C2O)cc1 (stereo unspecified)
inactive: [1] 5.1% | [2] -13.2% | [3] -16.4% | [4] -0.95% | [5] 2.15% | [6] -18.9%

Oc1cccc2nc3cc(CN4CCOCC4)c(CN4CCOCC4)cc3nc12
inactive: [1] 8.35% | [2] -18.4% | [3] -1.05% | [4] 2.7% | [5] -26.1% | [6] -4%

CC(C)CCCC(C)C1CCC2C3CCC4=C/C(=N/O)CCC4(C)C3CCC12C (stereo unspecified)
inactive: [1] 40.2% | [2] 12.2% | [3] 40.8% | [4] 34.5% | [5] 25.2% | [6] 32.6%

c1ccc2cc(B(c3cccc4ccccc34)c3cccc4ccccc34)ccc2c1
inactive: [1] 14% | [2] -8.75% | [3] -8.4% | [4] -25.6% | [5] -2.25% | [6] -23.9%

COC1OC(COS(=O)(=O)c2ccc(C)cc2)C(OS(=O)(=O)c2ccc(C)cc2)C1OCc1ccccc1 (stereo unspecified)
inactive: [1] -2.35% | [2] 2.85% | [3] 3.9% | [4] -15.7% | [5] -0.65% | [6] -1.4%

S=C(S)N(Cc1ccccc1)Cc1ccccc1
inactive: [1] 33.4% | [2] -3% | [3] 27.2% | [4] -0.7% | [5] 6.6% | [6] 36.5%

CC(=O)c1cc2cc(Br)ccc2oc1=O
inactive: [1] 13.5% | [2] 18% | [3] 16.2% | [4] 24.9% | [5] 14.4% | [6] 23.6%

O/N=C\c1cccc[n+]1Cc1ccc2ccccc2c1Br
inactive: [1] -1.7% | [2] 1.95% | [3] -7.55% | [4] -7.05% | [5] 10.7% | [6] -1.75%

O=C1CSC2=NC3=C(COC/C3=C\c3ccc(F)cc3)C(c3ccc(F)cc3)N12 (stereo unspecified)
inactive: [1] 16.6% | [2] 28.3% | [3] 41.9% | [4] 21.2% | [5] 30.1% | [6] 31.2%

CSc1ncc2c(C#N)c3ccccn3c(=O)c2n1
inactive: [1] 6.65% | [2] -7% | [3] 11.2% | [4] -1.5% | [5] 14.4% | [6] -17.5%

Cc1ccc(N=C(N)N)cc1
inactive: [1] -1.25% | [2] 0.3% | [3] 1.05% | [4] 12.3% | [5] 0.7% | [6] -1.8%

COc1cc2c(cc1OC)C1CCN3CCCC3N1CC2 (stereo unspecified)
inactive: [1] -7.8% | [2] 7.6% | [3] 0.1% | [4] -14.9% | [5] 2.2% | [6] 3.3%

CNC(=O)NCCCC(NC(C)=O)C(=O)NCc1ccccc1 (stereo unspecified)
inactive: [1] -19% | [2] -16.7% | [3] -16.2% | [4] 6.4% | [5] -12.5% | [6] 4.7%

CCc1ccc(N=Nc2c(F)c(F)c(N)c(F)c2F)cc1
inactive: [1] 6.1% | [2] -11.3% | [3] 2.4% | [4] 2.85% | [5] 0.55% | [6] 14.3%

CC(C)C1CCC2(C)C(CCC3C4(C)CCCC32OC4)C1 (stereo unspecified)
inactive: [1] -20.5% | [2] 1.35% | [3] 0.75% | [4] -25.1% | [5] 48% | [6] 11.4%

COc1ccccc1N1C(=O)C2C3c4ccccc4C(OC(C)=O)(c4ccccc43)C2C1=O (stereo unspecified)
inactive: [1] -19.8% | [2] -13.6% | [3] 4.25% | [4] 3.4% | [5] -14.8% | [6] 12.9%

COc1ccc(CC(=O)c2c(O)c3c(c(CC=C(C)C)c2OC)OC(C)(C)C=C3)cc1
inactive: [1] 22.4% | [2] -26.3% | [3] -14.8% | [4] 4.15% | [5] -2.75% | [6] 14.2%
